Hits are enriched below; roughly 4% of the tested compounds scored in any of these assays.
CSC inhib = cancer stem cell inhibition; cancer stem cell-like cells viability, luminescence; inhibition, % at 7.5 µM; 1.1% of 300,000 active; in the data active means inhibition above about 75%; tested in HMLE shEcad cells
PAX8 inh HTS = PAX8 transcriptional activity inhibition | inhibition, % at 12.6 µM | RMG-I TPO-luciferase reporter, SteadyGlo, 24 h | 1.2% of 360,000 active;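 active means mean replicate inhibition at least 60% with every replicate also reaching 60%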;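 further: luciferase light reporting Pax8 driven TPO promoter activity; plate controls were median of neutral control wells for no effect and mitoxantrone controls for full effect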
Gli-Sufu block = Gli-Sufu pathway antagonism | inhibition, % at 5 µM | 0.74% of 340,000 active | AID 588413 | Sufu-KO-LIGHT fibroblasts, Gli luciferase reporter luminescence;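 active means inhibition above about 55%, limit read from the data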;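 further: 0% = DMSO-treated cells and 100% = wells with medium but no cells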
Shn3 inh set2 = inhibitors of Schnurri-3 3'UTR reporter in osteoblasts | inhibition, % at 12.5 µM | Clone20 osteoblast Shn3 3'UTR firefly luciferase, 24 h | 0.52% of 360,000 active;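 active means mean inhibition of at least 75% with every replicate also reaching 75%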;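 further: 0% = median of neutral control wells and 100% = pilot-screen positive control compound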
Mdm2-MdmX inh = disrupts the human Mdm2-MdmX interaction; O15151+Q00987; SaOS-2 split-luciferase Mdm2/MdmX complementation, luminescence; inhibition, % at 8 µM; 3% of 330,000 active; AID 485346;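 active means inhibition of at least 50% at 8 µM in the primary screen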
Target sequence (O15151 whole entry, looked up): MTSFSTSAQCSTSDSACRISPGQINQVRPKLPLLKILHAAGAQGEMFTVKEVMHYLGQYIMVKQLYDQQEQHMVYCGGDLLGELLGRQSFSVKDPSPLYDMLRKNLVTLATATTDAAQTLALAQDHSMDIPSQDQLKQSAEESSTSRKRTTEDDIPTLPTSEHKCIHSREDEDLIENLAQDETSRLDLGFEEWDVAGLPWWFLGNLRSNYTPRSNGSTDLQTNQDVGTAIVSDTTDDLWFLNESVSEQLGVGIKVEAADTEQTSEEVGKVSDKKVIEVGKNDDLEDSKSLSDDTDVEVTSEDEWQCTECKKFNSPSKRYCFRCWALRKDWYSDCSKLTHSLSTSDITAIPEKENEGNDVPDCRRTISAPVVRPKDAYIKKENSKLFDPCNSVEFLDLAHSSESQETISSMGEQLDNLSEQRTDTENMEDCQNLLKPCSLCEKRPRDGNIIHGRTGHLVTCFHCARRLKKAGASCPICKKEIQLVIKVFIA
Target sequence (Q00987 whole entry, looked up): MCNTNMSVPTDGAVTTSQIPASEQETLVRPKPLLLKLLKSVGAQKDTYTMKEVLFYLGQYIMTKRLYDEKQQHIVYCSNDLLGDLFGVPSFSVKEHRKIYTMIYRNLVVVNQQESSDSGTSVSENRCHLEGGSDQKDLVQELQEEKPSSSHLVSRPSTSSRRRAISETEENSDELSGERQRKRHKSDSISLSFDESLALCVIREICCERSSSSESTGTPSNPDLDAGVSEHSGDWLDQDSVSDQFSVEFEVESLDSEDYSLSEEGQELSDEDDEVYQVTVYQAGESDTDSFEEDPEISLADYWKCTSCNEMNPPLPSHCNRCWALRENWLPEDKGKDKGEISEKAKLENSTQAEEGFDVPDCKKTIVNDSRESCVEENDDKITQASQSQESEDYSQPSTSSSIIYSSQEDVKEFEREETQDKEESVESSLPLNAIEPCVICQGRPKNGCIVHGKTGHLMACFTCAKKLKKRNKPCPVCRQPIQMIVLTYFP
Beta cell apopt = blocks beta cell apoptosis; INS-1E cytokine-induced death, ATP luminescence, 48 h; percent of positive-control rescue, neutral wells zero; protection from apoptosis, % (test concentration not listed); 0.8% of 300,000 active;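 active means Every replicate reaches about 75%, or at least half do and their mean reaches it too, limit read from the data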;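 further: 0% = cytokine-treated negative control wells and 100% = positive control rescue; higher means more ATP so stronger rescue from cytokine killing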
Gli antag conf = Gli-SUFU antagonism confirmation, single concentration; inhibition, % at 5 µM; Sufu-KO-LIGHT cells, Gli luciferase reporter, luminescence; 40% of 2,500 active; shares compounds with Gli-Sufu block;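 active means mean inhibition at 5 µM reaching about 45%, limit read from the data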;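 further: plate controls were DMSO-treated cells for no effect and wells lacking cells for full effect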
Gli cytotox = cytotoxic in Gli-SUFU antagonist counter-screen; shares compounds with Gli-Sufu block; Sufu-KO-LIGHT cells cytotoxicity, ATP luminescence; cytotoxicity, % at 5 µM; 32% of 2,500 active;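 active means mean cytotoxicity at 5 µM above about 25%, limit read from the data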;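 further: cells exposed to compound overnight for roughly 16 to 18 hours; plate controls were DMSO wells with cells for no effect and medium without cells for full effect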
Wnt3a counter = Wnt3a reporter inhibition counter-screen; 20% of 2,500 active; shares compounds with Gli-Sufu block; Wnt-LIGHT cells, Wnt3a-driven luciferase reporter, luminescence; AID 651995; inhibition, % at 6.25 µM;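 active means mean inhibition above about 25%, limit read from the data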
* hit, by the source's call; nt = not tested or not shown.

SMILES	CSC inhib	PAX8 inh HTS	Gli-Sufu block	Shn3 inh set2	Mdm2-MdmX inh	Beta cell apopt	Gli antag conf	Gli cytotox	Wnt3a counter
COc1ccc(NC(=O)CN(C)CC(=O)Nc2cccc(C(C)=O)c2)cc1	2.9	6.9	2.5	-5.1	-9.1	-0.9	nt	nt	nt
C=CCOC(=O)c1[nH]c2c(c1C)C(=O)CC(c1cc(OC)c(OC)c(OC)c1)C2 (stereo not drawn)	-4.9	nt	50.8	88.3*	39.3	49.8	61.3*	15.6	24.7
CC(C)(C)C1CCC(OC(=O)C[N+]2(C)CCCCC2)CC1 (stereo not drawn)	57.8	-27.5	52.7	-1.9	-6.5	2.7	32.8	11.9	0.6
COc1cc2c(cc1OC)CN1CCc3cc(OC)c(OC)cc3C1C2 (stereo not drawn)	nt	nt	nt	15.2	nt	nt	nt	nt	nt
Cc1ccc(-c2csc3ncnc(SCC(N)=O)c23)cc1	-7.0	-9.6	-6.3	-1.4	26.8	-3.7	nt	nt	nt
C[C@@H]1CN([C@@H](C)CO)S(=O)(=O)c2ccc(C#CC3CCCC3)cc2O[C@H]1CN(C)C	nt	0.9	nt	nt	nt	nt	nt	nt	nt
O=C(C[C@@H]1CC[C@@H](NC(=O)c2ccncc2)[C@H](CO)O1)Nc1ccccc1	nt	-6.0	nt	nt	nt	nt	nt	nt	nt
C=CCn1nc([N+](=O)[O-])nc1Sc1cccc2cccnc12	-18.3	nt	67.8*	88.9*	32.9	95.2*	48.5*	15.0	-93.0
N#CNC(=Nc1ccccc1)SCc1ccc(C(=O)O)cc1	-1.8	3.3	3.3	-24.7	-27.4	-17.5	nt	nt	nt
COc1ccc(OC)c(C(c2c(C)[nH][nH]c2=O)c2c(C)[nH][nH]c2=O)c1	-3.4	13.6	nt	-7.8	15.2	-7.0	nt	nt	nt
CN1CCN(C(=O)C[C@@H]2C[C@H]3c4cc(NS(C)(=O)=O)ccc4O[C@H]3[C@H](CO)O2)CC1	nt	3.3	nt	nt	nt	nt	nt	nt	nt
COc1ccc(-c2nnc(SCC(=O)N3c4ccccc4Sc4ccccc43)o2)cc1	-3.6	26.9	5.9	43.1	34.7	4.4	nt	nt	nt
COc1cc(C2c3cc4c(cc3OC(NNC(N)=O)C2C)OCO4)cc(OC)c1OC (stereo not drawn)	nt	74.6*	55.7*	-7.8	nt	nt	55.4*	62.0*	7.8
COc1cc(OC)cc(C(=O)N2CC(=O)Nc3ccccc32)c1	55.7	47.7	54.7	26.8	42.8	15.4	28.6	48.5*	-50.4
Cc1ccc(-c2cc[n+](Cc3ccccc3)cc2)cc1	3.7	17.4	61.9*	65.7	16.1	50.7	78.3*	40.6*	25.7*
CC(C)NC(=O)Nc1cccc2c1O[C@@H](CN(C)S(=O)(=O)c1ccc(F)cc1)[C@H](C)CN([C@H](C)CO)C2=O	nt	-2.7	nt	nt	nt	nt	nt	nt	nt
CCC(=O)N1CCc2cc(OC)c(OC)cc2C1COc1ccccc1OC (stereo not drawn)	nt	-9.0	-9.3	-38.9	nt	nt	nt	nt	nt
CC(=O)OCC1=C[C@@H]2OC(=O)C3=CO[C@@H](O[C@@H]4O[C@H](CO)[C@@H](O)[C@H](O)[C@H]4O)[C@H]1[C@@H]32	1.0	4.0	-0.9	-14.8	22.4	-2.3	nt	nt	nt
COc1ccc(-c2ccc3c(c2)[C@@H]2[C@@H](CCN2S(=O)(=O)c2ccc(F)cc2)[C@@H](CO)N3C)cc1	nt	7.4	nt	nt	nt	nt	nt	nt	nt
N#C/C(=C/c1ccc(-c2ccc(S(N)(=O)=O)cc2)o1)C(=O)Nc1ccccc1	1.1	11.7	3.2	17.1	13.6	-2.0	nt	nt	nt
COc1ccc(F)cc1CN1CCN(C(=O)CCC(=O)Nc2nnc(C(C)C)s2)CC1	nt	nt	96.4*	2.6	25.4	-12.0	13.4	14.7	-13.0
O=C(Cc1ccccc1)N1CC2(C1)[C@H](c1ccccc1)[C@H](CO)N2C(=O)c1cccnc1	nt	5.3	nt	nt	nt	nt	nt	nt	nt
N=c1c2c(n(Cc3ccc(F)cc3)c3c1CCC3)CCCC2	-3.4	68.8*	66.1*	51.5	33.8	23.2	69.4*	24.7	15.1
CS(=O)(=O)N1CC(=O)N2[C@H](CO)[C@@H](c3ccc(Br)cc3)[C@@H]2C1	nt	-19.3	nt	nt	nt	nt	nt	nt	nt
CCOC(=O)c1c(NC(=O)c2ccno2)c2cc([N+](=O)[O-])ccc2n1C	-8.3	-1.8	4.2	-15.4	20.3	-3.2	nt	nt	nt
SMILES	CSC inhib	PAX8 inh HTS	Gli-Sufu block	Shn3 inh set2	Mdm2-MdmX inh	Beta cell apopt	Gli antag conf	Gli cytotox	Wnt3a counter
COc1ccc(N(CC(=O)Nc2nccs2)S(=O)(=O)c2c(C)nn(C)c2C)cc1	0.7	-0.7	57.6*	-11.0	-36.1	4.6	32.2	3.6	3.2
CS(=O)(=O)N(CC(=O)N1CCOCC1)c1ccc(Cl)cc1	-11.2	-5.6	56.0*	-8.7	9.1	-1.5	19.7	2.5	5.0
O=C(c1cc2n(n1)C(C(F)(F)F)CC(c1ccc(Cl)cc1)N2)N1CCCC1 (stereo not drawn)	-2.5	8.2	57.1*	3.8	-1.6	-7.0	17.9	3.5	-9.4
O=C(C[C@H]1CC[C@@H]2[C@H](COC[C@H](O)CN2C(=O)c2ccccc2)O1)NCCCN1CCOCC1	nt	-12.0	nt	nt	nt	nt	nt	nt	nt
Cc1noc(C)c1S(=O)(=O)Nc1ccc2c(c1)C(=O)N([C@@H](C)CO)C[C@@H](C)[C@@H](CN(C)Cc1ccncc1)OCCCC[C@H](C)O2	nt	7.6	nt	nt	nt	nt	nt	nt	nt
CC1Cc2ccccc2N1C(=O)C1CCCN1S(=O)(=O)c1ccc(Cl)cc1 (stereo not drawn)	17.4	nt	99.2*	10.3	-1.8	-5.1	19.8	14.3	-31.6
Cc1ccc(S(=O)(=O)NCCC(=O)N2CCCCCCC2)cc1	-4.3	0.0	95.5*	-0.9	-29.1	2.5	12.5	1.2	-10.9
CC(C)c1cn(CC[C@H]2CC[C@H](NC(=O)Nc3cc(Cl)cc(Cl)c3)[C@@H](CO)O2)nn1	nt	18.1	nt	nt	nt	nt	nt	nt	nt
C[C@@H]1CCCCO[C@@H](CN(C)Cc2ccc(Cl)c(Cl)c2)[C@@H](C)CN([C@@H](C)CO)C(=O)c2cc(NS(=O)(=O)c3ccc(F)cc3)ccc2O1	nt	-2.5	nt	nt	nt	nt	nt	nt	nt
O=C(CN1C(=O)c2ccccc2C1=O)Nc1cccnc1	nt	nt	64.1*	7.7	12.6	6.1	16.6	8.2	6.8
CN1CCCC1CCNc1ccc2sc3ccccc3c(=O)c2c1 (stereo not drawn)	44.5	-67.2	-1.5	-39.8	-8.4	-4.6	nt	nt	nt
CC(C)(C)c1ccc(OCCCN2CCCC2)cc1	34.5	-2.4	57.4*	-7.2	21.5	-7.4	25.1	-2.0	-26.5
Cc1noc(C)c1S(=O)(=O)N(C)C[C@H]1OCCCC[C@H](C)Oc2ccc(NS(=O)(=O)c3cccs3)cc2C(=O)N([C@@H](C)CO)C[C@@H]1C	nt	12.4	nt	nt	nt	nt	nt	nt	nt

Screening results from PubChem.
